Test [1] in a line: RMG-1 ovarian cancer cell viability loss – cherry-pick, dose response (AID 687029;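 active means signal drop whose fitted half-maximal concentration is at most twice the top valid dose, in every test run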;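 further: cells exposed to compound for 96 hours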). As to conditions: RMG-1 viability, CellTiterGlo ATP luminescence, 96 h; series mostly up to 35 µM.
The nature of test [2]: IOSE-T80 viability loss, PAX8-independent line – cell-based, cherry-pick, selectivity assay for PAX8 inhibitor project, dose response (AID 687032).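 Further: cells exposed to compound for 96 h before reading.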 The conditions noted are these: CellTiterGlo ATP luminescence, 96 h; series mostly up to 35 µM. (In general: ATP-based viability assays read luminescence as a measure of living cells.)
Test [3] can be described thus: small-molecule DNA binding by polarization – biochemical, fluorescence polarization, cherry-pick, counter-screen for EWS/Fli inhibitor project, dose response (AID 720586;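 active means fitted curve reaches a 35% signal fall AC35 below twice the sample's top valid tested dose, actives reach about 48 µM in these data; inactive means the rest, including activity in the rising direction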;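 further: lower polarization ratio signals compound binding to DNA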). The conditions noted are these: salmon sperm DNA acridine orange fluorescence polarization; series mostly up to 68 µM. A general note: In fluorescence polarisation assays a small probe gives low polarisation when free and higher when bound to something large.

Test [4] is described as follows: general cell-killing toxicity readout – plate reader, dry powder samples, cytotoxicity control for PAX8 inhibitor project, dose response (AID 743021; call rule not given here). As to conditions: cell line, non-specific cytotoxicity counter-screen; series mostly up to 35 µM. For orientation: The purpose of a counterscreen is to sort out artefacts and off-target activity.
Test [5] in a line: CMV-driven luciferase expression suppression in HEK293 – cell-based, luminescence, dry powder, counter-screen for Pax8 inhibitor project, dose response (AID 743020;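 active means signal-lowering compounds whose fitted half-maximal concentration is at or below twice the top tested dose in every run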;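 further: HEK293 cells stably expressing the CMV luciferase reporter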). As to conditions: HEK293 CMV-luciferase reporter, SteadyGlo luminescence, 24 h; series mostly up to 35 µM.

For some assays here: Measured potencies and affinities stand elsewhere. Results filed as inconclusive are left out. This is one part of the list. The source made the active and inactive calls.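 How the source made its calls, unless noted: active means fitted half-maximal concentration for viability loss no higher than twice the top valid dose, in every repeat run; inconclusive means repeat runs disagree, flat partial loss, or poor curve fit; inactive means the rest.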

On to `CC[C@@H](C)[C@H](CNC)NC[C@@H](Cc1cccc2ccccc12)NCCc1cccc(C(F)(F)F)c1`, for which the outcome in test [1] and in test [2] was inactive.
Turning to `Cc1nn(-c2ccccc2)c(Cl)c1CN(C(=O)CCl)c1ccc(Cl)cc1`, the result in test [1] and in test [2] was inactive.
Take `OC(CNCC(c1ccc(Cl)cc1Cl)c1c[nH]c2ccccc12)c1ccccc1` (stereo not drawn): the result in test [1] and in test [2] was inactive.
With `CCS(=O)(=O)c1ncc(Cl)c(C(=O)Nc2ccc(S(=O)(=O)N(C)c3ccccc3)cc2)n1`, the call in test [1] and in test [2] was inactive.
Take `O=C(Nc1ccc2nc3n(c(=O)c2c1)CCCCC3)c1cc([N+](=O)[O-])ccc1F`: the compound was classed as inactive in test [1] and in test [2].
`C[C@H](CO)N1C[C@H](C)[C@@H](CN(C)S(=O)(=O)c2ccc(F)cc2)OCCCC[C@H](C)Oc2ccc(NS(=O)(=O)c3ccc(Cl)cc3)cc2C1=O`: the outcome in test [1] and in test [2] was inactive.
On to `COc1ccc(C#Cc2ccc([C@H]3[C@@H](CO)N4CCCCN(C(=O)Nc5cccc(F)c5)C[C@H]34)cc2)cc1`, for which the outcome in test [1] and in test [2] was inactive.
Regarding `O=C(C#Cc1ccccc1)c1ccco1`, the call in test [1] and in test [2] was inactive.
On to `CCN(CC)S(=O)(=O)c1cc([N+](=O)[O-])ccc1NNC(=O)Nc1ccc(Cl)c(Cl)c1`, for which the compound was classed as inactive in test [1] and in test [2].
With `Brc1ccc2nc(-c3ccc(CN4CCC(c5nc6ccccc6[nH]5)CC4)cc3)c(-c3ccccc3)nc2c1`, the compound was called inactive in test [1] and in test [2].
In the case of `NC1=CC(=O)C(=O)c2cccnc21`, the compound was called inactive in test [1], in test [2] and in test [4]. Also, the AC35 result in test [3] is “inactive”.
On to `COc1ccc(C2C(O)C(c3c[nH]c4ccccc34)=NN2C(=O)CCl)cc1` (stereo not drawn), for which the compound was classed as inactive in test [1] and in test [2].
With `COc1ccc(/C=N/Nc2cc(C)nc3ccc(Br)cc23)cc1`, the outcome in test [1] and in test [2] was inactive.
As for `COc1cc(/C=N/Nc2nc(Nc3ccc(C)cc3)nc(-n3nc(C)cc3C)n2)cc(OC)c1OC`, the compound was classed as inactive in test [1] and in test [2].
`Cc1cc(C)c2nc(C)cc(N/N=C/c3ccc(O)cc3)c2c1`: the call in test [1] and in test [2] was inactive.
Consider `COc1ccc(N(C(=O)CCl)C(C(=O)NC2CCCCC2)c2cccnc2)cc1` (stereo not drawn), for which the outcome in test [1] and in test [2] was inactive.
In the case of `C#Cc1cc(N2CCN(C(=O)c3ccoc3)CC2)n2nc(-c3cccc(Cl)c3)cc2n1`, the compound was classed as inactive in test [1] and in test [2].
`C=CCOc1ccccc1CN(C(=O)CCl)c1ccc2c(c1)OCO2`: the result in test [1] and in test [2] was inactive.
With `CC(=O)n1cc(N(C(=O)CCl)c2ccccc2)c2ccccc21`, the call in test [1] and in test [2] was inactive.
For the compound `COc1cccc(NC(=O)Nc2nc(-c3ccc(OC)c(OC)c3)cs2)c1`, the result in test [1] and in test [2] was inactive.
Regarding `CCS(=O)(=O)c1ncc(Cl)c(C(=O)Nc2ccc(C)cc2)n1`, the compound was classed as inactive in test [1] and in test [2].
For `COc1ccccc1N(C(=O)CCl)c1cn(C(C)=O)c2ccccc12`, the call in test [1] and in test [2] was inactive.
For the compound `C[C@H]1CN([C@@H](C)CO)C(=O)c2c(c3ccccc3n2C)-c2ccccc2CO[C@H]1CN(C)S(=O)(=O)c1ccc([N+](=O)[O-])cc1`, the outcome in test [1] and in test [2] was inactive.
`COC(=O)C1=C(C)N(Cc2ccc(C(F)(F)F)cc2)C(=NCc2ccccc2)NC1c1cccc(Cl)c1` (stereo not drawn): the call in test [1] and in test [2] was inactive.
Consider `COc1ccc(NC(=O)c2cc([N+](=O)[O-])ccc2O)cc1`, for which the compound was classed as inactive in test [1] and in test [2].
Take `O=c1c(Br)c(Br)cnn1-c1ccccc1`: the outcome in test [1] and in test [2] was inactive.
For `N#C[C@@H]1[C@H](c2ccc(C#CC3CCCC3)cc2)[C@H](CO)N1C(=O)Nc1ccc(F)cc1`, the compound was called inactive in test [1] and in test [2].
As to `CCOc1ccccc1NC(=O)c1nc(S(=O)(=O)Cc2ccccc2)ncc1Cl`, the compound was called inactive in test [1], in test [2] and in test [5].
In the case of `COc1ccc(N(C(=O)CCl)C(C(=O)NCCc2ccccc2)c2cccs2)cc1Cl` (stereo not drawn), the result in test [1] and in test [2] was inactive.
As to `CC(OC(=O)c1ccc(S(C)(=O)=O)c([N+](=O)[O-])c1)C(=O)NC1C2CC3CC(C2)CC1C3` (stereo not drawn), the compound was classed as inactive in test [1] and in test [2].
Regarding `CN(C[C@H]1N[C@@H](CO)[C@@H]1c1ccc(-c2cccnc2)cc1)C(=O)c1ccccc1`, the compound was classed as inactive in test [1] and in test [2].
In the case of `CC1(C)CC(=O)C=C(C#CC2(O)CCCCC2)C1`, the call in test [1], in test [2] and in test [5] was inactive.

(Values after PubChem BioAssay.)
